# In PubChem BioAssay AID1159524 (National Center for Advancing Translational Sciences (NCATS), 2015):
# Among all 410,000 compounds or so, about 5,100 (1.2%) were called active. Where a call stands in place of a potency, no number is given. Roughly 8% stayed inconclusive and do not appear here. The call rests on the fitted dose curve; tested in HEK293T cells. The sample as a whole holds a higher share of actives than the screen did.
# Experiment: High Throughput Screening for Foot and Mouth Disease Virus Antivirals; further: read-out not given here; nearly all actives have a fitted effect of over 45% in size
# Details: FMDV antiviral cell-based qHTS; series mostly up to 57.9 µM
# Potency means the concentration at half of the fitted maximal effect.
row,SMILES,Potency
1,CCN1CCN(Cc2c(O)ccc3oc(C)c(C(=O)Nc4ccc(C)cc4C)c23)CC1,inactive
2,CCCCn1c(SCc2ncc(-c3ccccc3)o2)nc2cc(S(N)(=O)=O)ccc21,28.2 µM (active)
3,Cc1cc(-c2n[nH]c(=S)n2/N=C/C(Br)=C/c2ccccc2)n[nH]1,35.5 µM (active)
4,COc1cc(C(=O)N2CCC(c3ccncc3)CC2)cc(OC)c1OC,inactive
5,COc1ccccc1N1CCN(C2C(=O)c3ccccc3N2C(C)=O)CC1 (stereo unspecified),inactive
6,COCCNC(=O)c1ccc2c(c1)N=C(C)c1cc(C)ccc1S2,inactive
7,COc1cc(OC)c2c(c1Cl)OC1(C2=O)C(O)=CC(=O)CC1C (stereo unspecified),inactive
8,Cc1ccc(C)c(N2CCN(C(=O)CCc3c(C)nc4c(c3C)c(=O)n(C)c(=O)n4C)CC2)c1,inactive
9,O=C(CN1C(=O)c2ccccc2S1(=O)=O)N1CCc2ccccc21,0.794 µM (active)
10,O=C(Nc1ccccc1)N1CCN(C2c3ccccc3-c3ccccc32)CC1,inactive
11,CN1CCCC1CCO[C@@](C)(c1ccccc1)c1ccc(Cl)cc1 (stereo partly specified),inactive
12,Cc1ccc(S(=O)(=O)NCCC(=O)Nc2cccc(S(N)(=O)=O)c2)cc1C,inactive
13,CSc1ncnc2c1ncn2CC(=O)C1CCC2C3CCC4=CC(=O)CCC4(C)C3CCC12C (stereo unspecified),11.2 µM (active)
14,CC1CCN(S(=O)(=O)c2ccc3c(ccn3CC(=O)O)c2)CC1,inactive
15,CCOc1ccc(C)cc1S(=O)(=O)NC1CCCCCC1,inactive
16,Cc1cc(C)nc(S/C=C/C(=O)c2ccccc2)n1,12.6 µM (active)
17,CC(=O)N1CCC2(CCCN(c3ncccn3)C2)CC1,inactive
18,O=C(c1ccco1)N1CCC[C@@]2(CCN(c3ccccc3)C2)C1,inactive
19,O=C(CSc1ncc(CO)n1Cc1ccc(Cl)cc1)NCc1ccc(F)cc1,inactive
20,Cc1nc2cnc(Nc3ccccc3)nc2n(Cc2ccc(F)cc2)c1=O,inactive
21,CCN(CC)CCCC(C)Nc1ccnc2cc(Cl)ccc12 (stereo unspecified),inactive
22,COc1cc(/C=C/c2ccc(/C=C/c3cc(OC)c(OC)c(OC)c3)cc2)cc(OC)c1OC,22.4 µM (active)
23,Cc1ccc(S(=O)(=O)c2c(Nc3cccc(Cl)c3)sc(C(=O)c3ccc4c(c3)OCO4)c2N)cc1,inactive
24,CCn1c(C)c(C)c2cc(C(=O)N3CCN(c4cccc(C)c4C)CC3)ccc21,inactive

row,SMILES,Potency
1,Cc1ccc(-c2csc(NC3OC(=O)c4ccccc43)n2)cc1 (stereo unspecified),20 µM (active)
2,CCCn1c(=N)n(CC(O)COc2ccccc2OC)c2ccccc21 (stereo unspecified),inactive
3,CCOC(=O)c1c(NC(=O)COC(=O)c2ccc(S(=O)(=O)C(F)F)cc2)sc(C(=O)N(C)C)c1C,inactive
4,COc1ccc(N)cc1NC(=O)CN1CCOCC1,inactive
5,Cc1ccc(CCNC(=O)c2ccc3c(c2)nc2n3CCC(C)C2)cc1 (stereo unspecified),inactive
6,O=C(CNC(=O)c1ccc(Br)o1)NCC1CCCO1 (stereo unspecified),inactive
7,Cc1ccc(-n2nc(C)c3c(C)cc(=O)n(CC(=O)Nc4ccc(C(C)C)cc4)c32)cc1,inactive
8,C/C=C/c1ccc(OCC(=O)OCC(=O)Nc2c(C)nn(-c3ccccc3)c2C)c(OC)c1,inactive
9,CSCCC(NS(=O)(=O)c1ccc(C)cc1)C(=O)NCCc1c[nH]c2ccccc12 (stereo unspecified),inactive
10,COc1ccc(Nc2cc(C(=O)NCCCN(C)c3ccccc3)c3ccccc3n2)c(OC)c1,inactive
11,c1ccc(CC2CCN(c3nc4ccccc4n4cnnc34)CC2)cc1,inactive
12,COc1ccc(NC(=O)Cn2c(=O)n(Cc3ccc(C(=O)NCc4ccccc4Cl)cc3)c(=O)c3ccccc32)cc1,inactive
13,COc1ccc(OC)c(CNC(=O)CN2C(=O)CCn3nc(-c4cn(C)c5ccccc45)cc32)c1,inactive
14,Cc1cccc(-n2c(SCC(N)=O)nc3c(c2=O)C2(CCCCC2)Cc2ccccc2-3)c1,14.1 µM (active)
15,c1ccc(CNc2ncncc2-c2cccnc2)cc1,inactive
16,COc1ccc(CN2CCC3(CCC(CNC(=O)c4ccco4)O3)CC2)cc1OC (stereo unspecified),inactive
17,COc1ccc2[nH]cc(CCNc3nc(-c4cccc(NS(C)(=O)=O)c4)nc4ccccc34)c2c1,inactive
18,O=C(O)c1ccc(N/N=C/c2ccc3ncccc3c2)cc1,2.82 µM (active)
19,C=CCSSCC=C,inactive
20,CCc1nn(CCCC(=O)NCc2ccccc2OC)c(=O)c2cc3occc3n12,inactive
21,COc1ccc(CN2CCOc3c(cc(-c4ncc(C(F)(F)F)cc4Cl)cc3OCC3CCCO3)C2)c(O)c1 (stereo unspecified),inactive
22,COc1ccccc1-c1nc(NCc2cccs2)c2ccccc2n1,inactive
23,COC(=O)c1ccccc1-c1cc(C)cc2c1OC(CNC(=O)C1CCOC1)C2 (stereo unspecified),inactive
24,CCOC(=O)N1CCN(Cc2ccc3c(c2)CN(C(=O)c2cccc(-n4cccn4)c2)CCO3)CC1,inactive

row,SMILES,Potency
1,CCOC(=O)c1cc2c(=O)n3ccccc3nc2n(CCCOC)c1=NC(=O)C(C)(C)Oc1ccc(Cl)cc1,inactive
2,COCCn1c(=O)c(-c2ccc(OC)cc2)nc2cnc(Oc3cccc(Cl)c3)nc21,inactive
3,CC(C)OCCCNc1ncnc2c1[nH]c1ccc(F)cc12,39.8 µM (active)
4,O=c1cc(CN2CCN(S(=O)(=O)/C=C/c3ccccc3)CC2)c2ccc(O)cc2o1,inactive
5,Nc1nc2c(ncn2[C@@H]2O[C@H](COP(=O)(O)OP(=O)(O)OP(=O)(O)O)[C@@H](O)C2O)c(=O)[nH]1 (stereo partly specified),inactive
6,O=C(CCl)Nc1ccc(Sc2ccc(NC(=O)CCl)cc2)cc1,7.94 µM (active)
7,COC1[C@H](OC(N)=O)C(O)[C@H](Oc2ccc3c(O)c(NC(=O)c4ccc(O)c(CC=C(C)C)c4)c(=O)oc3c2C)OC1(C)C (stereo partly specified),inactive
8,O=C(CSc1oc(-c2ccc(F)cc2)nc1S(=O)(=O)c1ccc(Br)cc1)NC1CCCCC1,inactive
9,COc1ccc(CCNC(=O)c2ccc3c(c2)nc(C)n3-c2ccc(Br)cc2)cc1OC,inactive
10,Cn1cnc([N+](=O)[O-])c1Sc1ccccc1,28.2 µM (active)
11,C=CC(=O)c1ccc2ccccc2c1,inactive
12,Cc1ccc(-c2nc(C#N)c(NCCCn3ccnc3)o2)cc1,inactive
13,CN(C)C1=NC[C@H](Cc2ccccc2)N1CCc1ccc(F)cc1,inactive
14,O=C(CSc1nccn1Cc1ccc(F)cc1)NCc1ccccc1,inactive
15,COc1ccc(CNC(=O)COc2ccccc2C(=O)c2cnn(-c3ccccc3)c2)cc1OC,inactive
16,COc1ccc(NC(=O)N2CC3(CCN(C(=O)c4cccn4C)CC3)C2)cc1,inactive
17,CCOC(=O)c1c(NC(=O)c2cc(-c3ccc(Cl)cc3)on2)sc2c1CCCC2,inactive
18,Cc1cc(C=O)c(C)n1-c1ccc(NC2CCCCC2)c([N+](=O)[O-])c1,31.6 µM (active)
19,Cc1ccc(S(=O)(=O)N2CCC(C(=O)Nc3cc(C)ccc3C)CC2)cc1,inactive
20,COC(=O)N1CCC2(CCCN(c3ccncc3)C2)CC1,inactive
21,CCC(=O)N1CCc2cc(S(=O)(=O)NC(Cc3ccccc3)C(=O)NCc3ccc(C)cc3)ccc21 (stereo unspecified),inactive
22,O=C(Nc1cccc(F)c1)N1CC2(CCN(C(=O)c3csnn3)CC2)C1,inactive
23,O=C(OCC(=O)N1CCN(C(=O)c2ccco2)CC1)c1ccc(Cl)c(Cl)c1,inactive
24,O=C(NCCN1CCOCC1)c1cnn(-c2nccc(-c3cccs3)n2)c1C1CC1,inactive

row,SMILES,Potency
1,O=C(Nc1ccccc1C(=O)N1CCOCC1)c1ccc(CSc2ccccc2)cc1,inactive
2,O=C(c1ccccc1Oc1ccccc1)N1CCN(c2ccc(F)cc2)CC1,inactive
3,O=c1c(O)c(Br)ccc2c(Br)c(O)c(O)c(O)c12,inactive
4,CCc1nc(-c2cc(S(=O)(=O)N3CCN(c4ccc(OC)cc4)CC3)ccc2OC)no1,inactive
5,CCOC(=O)C1CCN(C(=O)Nc2cccc(OC)c2)CC1,inactive
6,COc1ccc(Nc2ncc(C(=O)Nc3cc(C)ccc3OC)c3ccccc23)cc1,inactive
7,CC(C)CCN1C(=O)c2ccc(C(=O)Nc3cccc(S(N)(=O)=O)c3)cc2C1=O,28.2 µM (active)
8,O=C(c1cccc(F)c1)N1CCC2(CCCN(Cc3ccncc3)C2)CC1,inactive
9,COc1ccc(CNC(=O)COC(=O)c2c(C)nn(-c3ccccc3)c2C)cc1OC,39.8 µM (active)
10,COc1ccc(NC(=O)C2=CC(c3ccc(OC)c(OC)c3)=NS(=O)(=O)N2C)cc1,31.6 µM (active)
11,CC(=O)OC1C2CCC3C1(CC(O)[C@@]1(O)[C@@H](CC(O)C1(C)C)[C@]3(C)O)C[C@@]2(C)O (stereo partly specified),inactive
12,O=c1oc2ccccc2c(O)c1C(c1ccccc1O)c1c(O)c2ccccc2oc1=O,inactive
13,CCOC(=O)c1cc2c(=O)n3ccccc3nc2n(Cc2ccco2)c1=NC(=O)c1ccc(F)cc1,inactive
14,Cc1cccc(-n2c(SCC(N)=O)nc3c(oc4ccccc43)c2=O)c1,inactive
15,CC1CCC(N2CC(=O)N(CCC3=CCCCC3)C(c3ccc(F)cc3)C2=O)CC1 (stereo unspecified),inactive
16,Nc1nc2nc(Cl)[nH]c2c(=O)[nH]1,inactive
17,CCc1ccccc1NC(=O)CSc1nc(C)c(C(=O)Nc2ccccc2)c(-c2ccc(Cl)cc2)c1C#N,inactive
18,CCOC(=O)c1[nH]c(C)c(CCC(=O)N2CCN(c3ccccc3)CC2)c1C,inactive
19,CS(=O)(=O)N1CCC2(CCN(c3ccncc3)CC2)CC1,inactive
20,COCc1[nH]nc2c1C(C1C=CCCC1)C(C#N)=C(N)O2 (stereo unspecified),31.6 µM (active)
21,COc1ccc(-c2nn(C)c(=O)c3ccccc23)cc1NC(=O)COc1ccccc1,17.8 µM (active)
22,CCCCc1c(-c2ccc(Br)cc2)ncn1CCc1ccccc1OC,35.5 µM (active)
23,Cc1nn(Cc2ccc(F)cc2)c(C)c1NC(=O)c1noc2c1CCc1ccccc1-2,31.6 µM (active)
24,OC(CN=c1sc2ccccc2n1CC(O)COc1ccccc1)COc1ccccc1 (stereo unspecified),20 µM (active)
